Reference: PubChem BioAssay

assay: probe aNog binding to arrayed compounds – biochemical, biotinylated probe, 635/667 nm fluorescence, primary screen (AID 1115); conditions: small-molecule microarray, higher = more signal;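 note: probe is biotinylated aNog protein used at 0.15 µg/mL for 1 h at 4 C; z-score combines 667 nm fluorescence of each spot with its signal to noise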

Q: Which composite z-score does the source give for `CCOC(=O)C[C@H]1[C@H](OC(=O)c2ccccc2-c2ccccc2)[C@@H](NC(=O)c2ccccc2)c2cc(OCCCO)ccc2N1C(=O)Cc1ccc(OC)cc1` here?
A: The composite z-score was -0.0877.

Q: With `C=CCC(OC(C)=O)[C@@H]1[C@@H](N(Cc2ccc(-c3cccc(C(F)(F)F)c3)o2)C(=O)c2cccc3ccccc23)c2cc(OCCCO)ccc2N1C(=O)c1ccc(-c2ccccc2)cc1` (stereo partly specified) as the molecule, how does the composite z-score read?
A: The composite z-score was -0.182.

Q: For `C[C@H]1ON(c2ccccc2)[C@@H](c2ccccc2)[C@@H]1C(=O)N1C(=O)OC[C@@H]1c1ccccc1`, which composite z-score is on record?
A: Its composite z-score is -0.0855.

Q: Which composite z-score does the source give for `COCCOC(=O)N1C(=O)[C@@]2(c3cc(C#CCNC(N)=O)ccc31)[C@H](C(N)=O)[C@H]1C(=O)O[C@H](c3ccccc3)[C@H](c3ccccc3)N1[C@@H]2c1ccc(OCCO)cc1` here?
A: The composite z-score was 0.271.

Q: For `CCCC=C(CCC)[C@@H](NS(=O)(=O)c1cccc2cccnc12)c1ccc(C(=O)OC)cc1`, which composite z-score is on record?
A: The composite z-score was 3.92.

Q: For `CCOC(=O)C1=CC[C@@H](c2ccccc2)N(S(=O)(=O)c2ccc(C)cc2)[C@H]1C=C(C)C`, which composite z-score is on record?
A: Its composite z-score is 1.06.

Q: Which composite z-score does the source give for `C#CCNS(=O)(=O)N(C)C` here?
A: The composite z-score was -0.168.

Q: Which composite z-score does the source give for `O=C1O[C@H](c2ccccc2)[C@H](c2ccccc2)N2[C@H]1[C@@H](C(=O)N1CCN(c3ncccn3)CC1)[C@]1(C(=O)Nc3ccc(C#CCCO)cc31)[C@H]2c1ccc(OCCO)cc1` here?
A: The composite z-score was 0.242.

Q: Which composite z-score does the source give for `COCCOC(=O)N1C(=O)[C@@]2(c3cc(C#CC4(O)CCCCCC4)ccc31)[C@H](C(=O)N1CCN(c3ncccn3)CC1)[C@H]1C(=O)O[C@H](c3ccccc3)[C@H](c3ccccc3)N1[C@@H]2c1ccc(O)cc1` here?
A: The composite z-score was -0.261.

Q: For `Cc1cc(C)c(C(O)C2C=CC3C(=O)N(c4ccccc4)C(=O)C3N2Nc2ccc([N+](=O)[O-])cc2)c(C)c1` (stereo unspecified), which composite z-score is on record?
A: Its composite z-score is 1.21.

Q: Which composite z-score does the source give for `Cc1ccc(S[C@]2(C(=O)O)CC(=O)N(C3CCCCC3)[C@@H]2c2ccc(CO)cc2)cc1` here?
A: The composite z-score was 1.1.

Q: For `CCOc1cc(C(O)C2C=CC3C(=O)NC(=O)C3N2Nc2ccccn2)ccc1O` (stereo unspecified), which composite z-score is on record?
A: The composite z-score was 0.0258.

Q: For `CC(=O)NCCCC[C@@H]1NC(=O)[C@@H]2C[C@H](C(=O)NCCCC[N+](C)(C)C)[C@H](c3cccc(OCCO)c3)N2C1=O`, which composite z-score is on record?
A: Its composite z-score is -0.314.

Q: With `COc1ccc([Si](C)(C)[C@@H]2[C@@H](CC(=O)N(CCO)Cc3ccccc3)O[C@]3(C(=O)N(Cc4ccc(N5CCOC5=O)cc4)c4ccccc43)[C@H]2C)cc1` as the molecule, how does the composite z-score read?
A: The composite z-score was 0.264.

Q: With `COC(=O)[C@]1(Cc2ccccc2CN=[N+]=[N-])N=C(c2ccc(OCCCO)cc2)O[C@@H]1c1ccccc1CN=[N+]=[N-]` as the molecule, how does the composite z-score read?
A: Its composite z-score is 0.589.

Q: For `CN(C)C(=O)[C@]1(Cc2ccccc2N=[N+]=[N-])N=C(c2ccc(OCCCO)cc2)O[C@@H]1c1ccccc1CN=[N+]=[N-]`, which composite z-score is on record?
A: The composite z-score was -0.488.

Q: Which composite z-score does the source give for `CC(C)(C)OC(=O)CC[C@@]1(C(=O)N2CCCCC2)N=C(c2ccc(OCCCO)cc2)O[C@@H]1c1ccccc1CN=[N+]=[N-]` here?
A: Its composite z-score is -0.685.

Q: With `CCN(CC)c1ccc(N2CC=CC34O[C@@H]5/C=C\CCCOC(=O)C5[C@H]3C(=O)N(CCCCCO)[C@@H]4C2=O)cc1` (stereo partly specified) as the molecule, how does the composite z-score read?
A: The composite z-score was -0.254.

Q: Which composite z-score does the source give for `[N-]=[N+]=Nc1ccccc1C[C@]1(C(=O)NCCN2CCOCC2)N=C(c2ccc(OCCCO)cc2)O[C@H]1c1ccccc1N=[N+]=[N-]` here?
A: Its composite z-score is 1.85.

Q: With `COC(=O)[C@]1(Cc2ccccc2CN=[N+]=[N-])N=C(c2ccc(OCCCO)cc2)O[C@@H]1c1ccccc1` as the molecule, how does the composite z-score read?
A: Its composite z-score is -0.361.

Q: With `COCCOC(=O)N1C(=O)[C@@]2(c3cc(C#Cc4ccc(OC)cc4)ccc31)[C@H](C(=O)N1CCc3cc(OC)c(OC)cc3C1)[C@H]1C(=O)O[C@H](c3ccccc3)[C@H](c3ccccc3)N1[C@@H]2c1ccc(O)cc1` as the molecule, how does the composite z-score read?
A: The composite z-score was -0.407.

Q: For `COCCOC(=O)N1C(=O)[C@@]2(c3cc(C#CCCO)ccc31)[C@H](C(=O)NC[C@H](O)c1ccccc1)[C@H]1C(=O)O[C@H](c3ccccc3)[C@H](c3ccccc3)N1[C@@H]2c1ccccc1OCCO`, which composite z-score is on record?
A: The composite z-score was 1.36.

Q: With `COc1ccccc1CN1C(=O)c2ccccc2[C@@H](C(=O)NCC(C)C)[C@@H]1c1ccc(CO)cc1` as the molecule, how does the composite z-score read?
A: The composite z-score was -0.0069.

Q: With `C=CCN1C(=O)[C@@]2(O[C@@H](CCn3cc([C@H](O)c4ccccc4)nn3)[C@H]([Si](C)(C)c3ccc(OC)cc3)[C@H]2C)c2cc(NC(=O)c3ccc(OC)cc3)ccc21` as the molecule, how does the composite z-score read?
A: Its composite z-score is 0.338.

Q: Which composite z-score does the source give for `O=C(O)[C@]1(CCS(=O)(=O)c2ccccc2)N=C(c2ccc(OCCCO)cc2)O[C@@H]1c1ccccc1` here?
A: Its composite z-score is 1.82.

Q: Which composite z-score does the source give for `CN(C)CCCN1C(=O)[C@@]2(Cc3ccccc31)c1ccccc1C(=O)N(Cc1ccccc1)[C@H]2c1ccc(CO)cc1` here?
A: The composite z-score was -0.288.
